In the library only some 19% were active in any assay of this set; here they are far more common.
ELG1 DNA repair = inhibitors of ELG1-dependent DNA repair in HEK293T cells; Potency, µM (top dose mostly 46.1 µM), for the others: at the top dose activity change, negative = inhibition, usual class: inhibitors; HEK293T ELG1-luciferase reporter, luminescence, 16 h; DNA damage induced by 5-fluorouridine; actives 2.3% (n = 330,000); also: potency is read from the fitted curve at half-maximal effect; nearly all actives have a fitted effect of over 55% in size
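DMSO vehicle served as the neutral condition. Each well held 2,000 cells given 5-fluorouridine plus compound; after 16 hr at 37 °C/5% CO2, ONE-Glo was added and luciferase measured 30 min later.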
TDP1 cell CPT = growth inhibition of DT40 Tdp1-/-;hTDP1 cells with camptothecin (screen for TDP1 inhibitors). chicken DT40 Tdp1-/-;hTDP1 cells + 20 nM CPT, ATP luminescence, 48 h. Potency, µM (highest dose often 46.2 µM), for inactives: at the highest dose activity change, negative = growth inhibition, usual class: inhibitors. actives 12% (n = 420,000). AID 686979; also: potency is read from the fitted curve at half-maximal effect; nearly all actives have a fitted effect of over 55% in size
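Chicken DT40 Tdp1-/- cells stably complemented with human TDP1 were seeded at 400 cells/well in medium containing 20 nM camptothecin, exposed to pin-transferred compounds, and grown at 37 °C for at least 48 hr. Viability was read as ATP luminescence.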
DT40 TDP1 no CPT = qHTS for Inhibitors of human tyrosyl-DNA phosphodiesterase 1 (TDP1): qHTS in cells in absence of CPT; DT40 Tdp1-/- hTDP1 cells, no CPT, ATP luminescence, 48 h; Potency, µM (series often up to 46.2 µM), without a hit: top-dose activity change, negative = growth inhibition, usual class: inhibitors; actives 15% (n = 420,000); AID 686978, 2013; also: potency is read from the fitted curve at half-maximal effect; nearly all actives have a fitted effect of over 55% in size
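A cellular qHTS used chicken DT40 cells lacking endogenous Tdp1 but carrying stably transfected human TDP1. Compounds were applied without camptothecin, and cell growth kinetics were judged by ATP-dependent luminescence after ≥48 hr.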
IL-1B inflam inh = inhibitors of inflammasome signaling (IL-1 beta secretion); activity change, % at 57.5 µM; THP-1 LPS/ATP IL-1B secretion, AlphaLISA, 16 h; hits give low values; AID 743279; actives 4.7% (n = 360,000); in the data active = activity change below about -50%; inconclusive = mostly about -30% to -49%
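Secreted IL-1B measured by AlphaLISA bead assay after 16 h compound exposure of THP-1 cells; compounds (final up to 57.5 uM) added 1 h before LPS (250 ng/mL) and ATP (1.25 mM) stimulation; lower signal means less secretion.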
HT1080-NT tox = kills 2HG-producing HT-1080-NT fibrosarcoma cells; HT-1080-NT fibrosarcoma viability, CellTiter-Glo ATP luminescence, 48 h; Potency, µM (series often up to 46.1 µM), for inactives: at the highest dose activity, negative = less viability, hits mostly cytotoxic; actives 1.6% (n = 360,000); AID 686970;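 also: NT is the 2HG producing partner of a matched IDH1 knockdown line; potency is read from the fitted curve at half-maximal effect; 0% = DMSO-treated cells and -100% = media-only wells without cells; nearly all actives have a fitted effect of over 55% in size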
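A 48-hour cytotoxicity screen used HT-1080-NT cells plated 2 hours before compound delivery. ATP-based CellTiter-Glo luminescence measured viability, normalized to DMSO and no-cell controls.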
HT1080 IDH1KD tx = kills HT-1080 cells with IDH1 knockdown; HT-1080 IDH1 knockdown viability, ATP luminescence, 48 h; Potency, µM (top dose mostly 46.1 µM), for the others: at the top dose activity, negative = toxicity, most hits filed as cytotoxic; actives 2% (n = 360,000); AID 686971;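 also: potency is read from the fitted curve at half-maximal effect; 0% = DMSO wells and -100% = cell-free medium wells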
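After a 2 h attachment period, IDH1KD HT-1080 cells took pin-transferred compound for 48 h at 37 °C; ATP-based luminescence after 10 min room-temperature reagent incubation reported viability.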
Active calls of the source: *; ! = not active in a repeat. Unless noted, calls follow the shape of the dose curve; as a rule, active = well fitted curve in the direction sought with a large enough effect; inconclusive = small, poorly fitted or top-dose-only effect, or another doubt; inactive = no such curve, though single readings can be large; an effect the other way counts as inactive or inconclusive. Unless noted, % is scaled to controls: 0 for no effect and ±100 for the full control effect.

Screening O=C(c1cccc(Cl)c1)N1CCN(c2ncccn2)CC1 returned ELG1 DNA repair -3.3%, TDP1 cell CPT 3.2%, DT40 TDP1 no CPT 16.7%, IL-1B inflam inh -23.3, HT1080-NT tox 18.8% and HT1080 IDH1KD tx inconclusive.
For CCOC(=O)c1ccc(NS(=O)(=O)c2c(C)nc3sccn3c2=O)cc1 the results were ELG1 DNA repair 9.1%, TDP1 cell CPT 16.4µM*, DT40 TDP1 no CPT 16.4µM*, IL-1B inflam inh 3.1, HT1080-NT tox -12.1% and HT1080 IDH1KD tx -2.2%.
`CCn1c2ccccc2c2cc(/C=N/NC(=O)c3ccc(O)cc3)ccc21` gave ELG1 DNA repair inconclusive, TDP1 cell CPT 23.1µM*, DT40 TDP1 no CPT 25.9µM*, IL-1B inflam inh -13.8, HT1080-NT tox inconclusive and HT1080 IDH1KD tx inconclusive.
`CCN1CCN(c2oc(-c3ccccc3C)nc2S(=O)(=O)c2ccccc2)CC1` gave ELG1 DNA repair -0.3%, TDP1 cell CPT inconclusive, DT40 TDP1 no CPT 18.4µM*, IL-1B inflam inh -30.0, HT1080-NT tox -10.6% and HT1080 IDH1KD tx -9.9%.
Screening Cc1ccccc1-n1nc(C)c2cc(C(=O)N3CCN(S(=O)(=O)c4ccc(F)cc4)CC3)sc21 returned ELG1 DNA repair inconclusive, TDP1 cell CPT 10µM*, DT40 TDP1 no CPT 17.8µM*, IL-1B inflam inh -9.9, HT1080-NT tox -0.7% and HT1080 IDH1KD tx -23.8%.
`COc1ccc(CC(=O)Nc2ccc(-c3nnc(-c4ccccc4)o3)cc2)cc1OC` gave ELG1 DNA repair inconclusive, TDP1 cell CPT -9.8%, DT40 TDP1 no CPT 0.2%, IL-1B inflam inh 14.9, HT1080-NT tox 16.3% and HT1080 IDH1KD tx 11.9%.
`CC1=C(C(=O)N(C(C)C)C(C)C)CC(CC(=O)NCCCN(C)C)C(=O)N1Cc1ccccc1` (centres undefined) gave TDP1 cell CPT -1.2%, DT40 TDP1 no CPT 0.1%, IL-1B inflam inh 0.0, HT1080-NT tox 16.9% and HT1080 IDH1KD tx 11.6%.
Screening CCCCCCCn1ccc(O)c(CC(=O)OC)c1=O returned ELG1 DNA repair -2.4%, TDP1 cell CPT -5.8%, DT40 TDP1 no CPT -4.7%, IL-1B inflam inh -14.5, HT1080-NT tox 1.7% and HT1080 IDH1KD tx -0.1%.
Screening CCCCCCCCN1C(=O)[C@H](CC(=O)NCCCOC)C[C@@]2(C(=O)OC)CCCCC=C12 returned TDP1 cell CPT inconclusive, DT40 TDP1 no CPT 16.4µM*, IL-1B inflam inh -6.2, HT1080-NT tox -13.3% and HT1080 IDH1KD tx -16.2%.
COCCNC(=O)c1cc2c(-c3ccc(Cl)cc3)nn(C)c2s1 was read as ELG1 DNA repair inconclusive, TDP1 cell CPT inconclusive, DT40 TDP1 no CPT inconclusive, IL-1B inflam inh -12.0, HT1080-NT tox -25.6% and HT1080 IDH1KD tx -13.5%.
C#CCN1C=CC(=O)[C@@H](OC(=O)Nc2ccc(C)cc2)[C@H]1c1ccccc1Br was read as TDP1 cell CPT inconclusive, DT40 TDP1 no CPT inconclusive, IL-1B inflam inh 19.9, HT1080-NT tox -1.6% and HT1080 IDH1KD tx 0.4%.
`CCCCC1OC23CCCCC2C(C#N)(C(=N)O3)C1(C#N)C#N` (centres undefined) gave ELG1 DNA repair -7.5%, TDP1 cell CPT 7.31µM*, DT40 TDP1 no CPT 7.31µM*, IL-1B inflam inh -10.2, HT1080-NT tox 1.5% and HT1080 IDH1KD tx 2.5%.
For O=C(Nc1cccc(C(F)(F)F)c1)C1CCN(S(=O)(=O)c2cccnc2)CC1 the results were ELG1 DNA repair -6.2%, TDP1 cell CPT inconclusive, DT40 TDP1 no CPT 20.6µM*, IL-1B inflam inh 8.6, HT1080-NT tox -1.3% and HT1080 IDH1KD tx -3.3%.
Screening S=C(NCC1CC1)N/N=C/c1ccccc1Cl returned ELG1 DNA repair -4.6%, TDP1 cell CPT inconclusive, DT40 TDP1 no CPT 23.1µM*, IL-1B inflam inh 5.9, HT1080-NT tox 8.1% and HT1080 IDH1KD tx 9.1%.
For COc1cccc(C2=Cc3ccc(F)cc3C(CC(C)=O)N2c2ccc(C#CC3(O)CCCCC3)cc2)c1 (centres undefined) the results were TDP1 cell CPT inconclusive, DT40 TDP1 no CPT inconclusive, IL-1B inflam inh -18.4, HT1080-NT tox inconclusive and HT1080 IDH1KD tx inconclusive.
Screening Cc1c(C(=O)Nc2ccc3c(c2)OCCO3)sc2nc(-c3ccccc3)cn12 returned ELG1 DNA repair 13µM*, TDP1 cell CPT 8.2µM*, DT40 TDP1 no CPT 5.8µM*, IL-1B inflam inh -91.6*, HT1080-NT tox inconclusive and HT1080 IDH1KD tx inconclusive.
For Cc1ccc2c(c1)c1c(n2CC(O)CNC(C)(C)C)CCCC1 (centres undefined) the results were ELG1 DNA repair 4.7%, TDP1 cell CPT inconclusive, DT40 TDP1 no CPT inconclusive, IL-1B inflam inh inconclusive, HT1080-NT tox -15.4% and HT1080 IDH1KD tx -22.7%.
For CC1Cc2cc(S(=O)(=O)N3CCC(C(=O)Nc4ccccn4)CC3)ccc2N1C(=O)C1CCC1 (centres undefined) the results were ELG1 DNA repair inconclusive, TDP1 cell CPT 18.4µM*, DT40 TDP1 no CPT 20.6µM*, IL-1B inflam inh inconclusive, HT1080-NT tox inconclusive and HT1080 IDH1KD tx -27.6%.
CCOc1ccc(S(=O)(=O)N2CCN(C(=O)c3ccc(Cl)c(S(=O)(=O)N4CCOCC4)c3)CC2)cc1 was read as TDP1 cell CPT inconclusive, DT40 TDP1 no CPT inconclusive, IL-1B inflam inh -13.4, HT1080-NT tox -1.8% and HT1080 IDH1KD tx 0.4%.
`C=CCC[C@H](Cc1ccc(F)cc1)C(=O)OC[C@H](Cc1c[nH]c2ccccc12)NC(=O)[C@H](CC=C)CC(=O)N(CCO)Cc1ccccc1` gave ELG1 DNA repair 20.6µM*, TDP1 cell CPT inconclusive, DT40 TDP1 no CPT 25.9µM*, IL-1B inflam inh inconclusive, HT1080-NT tox inconclusive and HT1080 IDH1KD tx inconclusive.
CCOc1cc(C(=O)Nc2ccc3oc(-c4ccc(CC)cc4)nc3c2)cc(OCC)c1OCC was read as TDP1 cell CPT 23.1µM* and DT40 TDP1 no CPT 8.2µM*.
For O=c1ccc(-c2ccccc2)nn1Cc1c(F)cccc1Cl the results were TDP1 cell CPT 18.4µM* and DT40 TDP1 no CPT inconclusive.
Screening COc1ccc(OC)c(C2NC(=O)NC(C)=C2C(=O)Nc2ccc(F)cc2)c1 (centres undefined) returned TDP1 cell CPT -2.4% and DT40 TDP1 no CPT -6.9%.

Screens from PubChem BioAssay.
